Assay results: article PMC5540273 (PLoS ONE, 2017)

Key:
Conditions in all cases: concentration: 1 μM, replicates: in singlicate; n = 1
NEK7 = system: NEK7
NEK9 = system: NEK9
NIK = system: T1, NIK
T1 construct: gene MAP3K14

NIM1 = system: T2, NIM1
T2 construct: gene MGC42105

NLK = system: NLK
OSR1 = system: T3, OSR1
T3 construct: gene OXSR1

PAK1 = system: PAK1
PAK2 = system: PAK2
PAK3 = system: PAK3
PAK4 = system: PAK4
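Note: KINOMEscan kinase panel screen.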

| Structure (SMILES) | %Inh (NEK7) [%] | %Inh (NEK9) [%] | %Inh (NIK) [%] | %Inh (NIM1) [%] | %Inh (NLK) [%] | %Inh (OSR1) [%] | %Inh (PAK1) [%] | %Inh (PAK2) [%] | %Inh (PAK3) [%] | %Inh (PAK4) [%] |
| --- | --- | --- | --- | --- | --- | --- | --- | --- | --- | --- |
| Cn1ccc2ncnc(Oc3ccc(NC(=O)Nc4ccccc4)cc3)c21 | 0 | 0 | 6 | 0 | 11 | 0 | 10 | 17 | 40 | 10 |
| Cc1cccc(-c2nc(C)cc(Nc3ccncc3)n2)n1 [GSK257997] | 0 | 46 | 10 | 6 | 30 | 10 | 44 | 41 | 32 | 23 |
| Cc1ccc(NC(=O)Nc2cccc(Cl)c2)cc1-c1ccc(C(=O)Nc2ccncc2)cc1 [GSK1398468] | 0 | 0 | 2 | 11 | 38 | 12 | 19 | 0 | 0 | 0 |
| CC(C)(C)c1ccc(C(=O)Nc2cn3cc(-c4cccnc4)ccc3n2)cc1 | 4 | 0 | 20 | 22 | 1 | 0 | 36 | 36 | 51 | 24 |
| Cc1cccc(-c2nc(Nc3ccncc3)c3ccccc3n2)n1 [GW855857] | 0 | 0 | 0 | 0 | 47 | 0 | 0 | 0 | 0 | 0 |
| COc1ccc2nc(-c3cccc(C)n3)nc(Nc3ccncc3)c2c1 [GSK204919] | 0 | 0 | 0 | 0 | 52 | 10 | 8 | 14 | 7 | 0 |
| O=C(Nc1ccccc1)Nc1cccc(Oc2ccc3nccn3n2)c1 | 0 | 36 | 7 | 19 | 22 | 0 | 0 | 0 | 0 | 0 |
| Cn1cncc1-c1ccc2ncnc(Nc3ccc(OCc4ccccc4)cc3)c2c1 [GW320571] | 0 | 12 | 0 | 19 | 11 | 19 | 0 | 0 | 2 | 0 |
| CN(C)CCN(C)C(=O)c1cc(-c2ccncc2)c(-c2ccc(Cl)c(O)c2)o1.Cl.Cl [SB-710397] | 0 | 0 | 16 | 35 | 76 | 4 | 6 | 0 | 16 | 0 |
| COc1cccc(NC(=O)NC2CCN(c3ccnc(Nc4ccc(F)cc4)n3)C2)c1 (centres unmarked) [GSK1379721] | 16 | 35 | 2 | 14 | 0 | 4 | 0 | 0 | 0 | 0 |
| COC(=O)c1c(-c2ccccc2)c2cc(C(=O)O)ccc2c(=O)n1Cc1ccccc1 | 0 | 0 | 0 | 0 | 0 | 0 | 14 | 22 | 0 | 0 |
| CCCc1ccc(S(=O)(=O)NC2CCN(c3ccnc(Nc4ccc(F)cc4)n3)C2)cc1 (centres unmarked) [GSK1379715] | 0 | 0 | 23 | 18 | 0 | 17 | 0 | 2 | 3 | 0 |
| O=C(Nc1n[nH]c2nc(-c3nccs3)c(Br)cc12)C1CC1 [SB-742251] | 0 | 0 | 44 | 0 | 0 | 7 | 2 | 16 | 20 | 0 |
| Cc1c(Cn2ccn3c(=O)cc(N4CCOCC4)nc23)cccc1C(F)(F)F [GSK2289044] | 4 | 20 | 0 | 7 | 27 | 8 | 16 | 8 | 13 | 0 |
| Cc1cc(NCC(c2ccccc2)c2ccccc2)nc(NCc2ccc(C(F)(F)F)cc2)n1 [GW497681] | 0 | 0 | 7 | 22 | 0 | 3 | 0 | 2 | 0 | 0 |
| Fc1cccc(COc2nnc(-c3ccc4c(c3)CCO4)o2)c1 | 19 | 3 | 0 | 0 | 6 | 0 | 27 | 55 | 16 | 15 |
| COc1cc2nccc(Nc3ccc(NC(=O)c4ccc(C)cc4)c(O)c3)c2cc1OC.Cl [GW440132] | 0 | 14 | 15 | 7 | 0 | 17 | 0 | 0 | 22 | 0 |
| CS(=O)(=O)c1ccc(-c2nc3n(c2-c2ccncc2)CCC3)cc1 [SKF-105942] | 0 | 0 | 3 | 17 | 0 | 0 | 19 | 26 | 0 | 0 |
| CC(C)(C)c1ccc(C(=O)Nc2cn3cc(Cl)ccc3n2)cc1 | 0 | 0 | 0 | 0 | 0 | 0 | 0 | 14 | 0 | 0 |
| COc1cc2ncn(-c3cc(OCC4CCCO4)c(C(N)=O)s3)c2cc1OC (centres unmarked) [GSK204607] | 0 | 0 | 19 | 23 | 15 | 0 | 0 | 0 | 9 | 0 |
